# Laboratory results reported in PubChem BioAssay (NCATS).
# Inconclusive results are not listed. A call without a number means that no potency is given here. The source made the active and inactive calls. The call rests on the fitted dose curve; in most records, active means well fitted activation curve with a large enough effect in the main read-out, with a control signal flat (not every such curve was filed as active); inconclusive means small, poorly fitted or top-dose-only effect, or effect the other way, or a change in a side signal; inactive means flat fitted curve, though single readings scatter.
# Molecular target: 3',5'-cyclic-AMP phosphodiesterase 4B (Homo sapiens) (UniProt Q07343)
# Test: qHTS Assay for Inhibitors of PDE-IV (AID 607)
# Conditions: HEK293 ACTOne CNG channel cells, membrane potential fluorescence; series mostly up to 22.9 µM
# Excerpt: NIH Chemical Genomics Center [NCGC]
# NIH Molecular Libraries Screening Centers Network [MLSCN]
# The cyclic nucleotide phosphodiesterases (PDEs) are proteins that catalyze hydrolysis of 3', 5'-cyclic nucleotides, such as cyclic adenosine monophosphate (cAMP) and cyclic guanosine monophosphate (cGMP), to their corresponding 5'-nucleotide monophosphates. These enzymes play an important role in controlling cellular concentrations of cyclic nucleotides and have a central role in a variety of intracellular signaling events. cAMP PDEs are emerging as a promising class of drug targets in asthma and cardiovascular disease therapeutic areas.
# There are no commercially available cell-based screening assays for PDE inhibitors: currently biochemical assays are done using pure substrates (cAMP or cGMP) and purified recombinant PDE enzymes. As with other biochemical screens on intracellular targets, false positives and false negatives may result from issues involving cell membrane permeability, cellular metabolism, and the like.
# Here we report the development of a cell-based screening assay for cAMP phosphodiesterase (PDE) inhibitors. The assay is based on the BD ACTOne# technology (BD Biosciences) which utilizes a modified cyclic nucleotide-gated channel (CNG) to monitor intracellular cAMP changes in live cells. The CNG channel is localized on the plasma membrane, and opens when the intracellular cAMP level increases, resulting in ion flux and cell membrane depolarization. The influx of cations through the CNG channel can be quantified using membrane potential (MP) dyes. We modified the BD ACTOne technology to allow the detection of PDE inhibitors, and performed an inhibitor screen for PDE-IV, which is expressed endogenously in HEK293 cells. We optimized this assay in homogeneous 1536-well plate assay format for high throughput screening.
# NCGC Assay Protocol Summary:
# The medium contained 10% FBS (Invitrogen), 2 mM L-glutamine, and 250 ug/ml G418 (Cellgro) and 1 ug/ml puromycin (Clontech). ACTOneTM parental cells (BD Biosciences) were maintained in the same medium without puromycin.
# The activity of the CNG channel was measured by BD ACTOneTM membrane potential dye kit (BD Biosciences). Forskolin, a positive control for cAMP activation and RO 20-1724, a PDE inhibitor, were both purchased from Sigma and solublized in DMSO.
# Sequence,Parameter,Value,Description
# 1,Reagent,3 uL,1000 cells/well 1536 TC treated Black plate
# 3,Compound,0.5 uL,Kalypsys dispense RO 20-1724 100 uM final [A]
# 4,Reagent,3 uL,BD membrane potential dye
# 6,Compound,23 nL,Final concentration was 0.7nM to 22.9uM
# 8,Detector,EX 535 / EM 590 [B],Envision
# Footnotes: [A] The stock 2 mM RO 20-1724 PDE inhibitor was made in 10 % DMSO. Parental cell line received 10 uM forskolin + 100 uM RO. [B] Envsion settings: Bottom Excitation 535/20 nm top emission 590/20, gain of 150 and 5 flashes per well.
# Keywords: PDE, PDE-IV, cytotoxicity, flourescence, MLSMR, MLSCN, NIH Roadmap, qHTS, NCGC
# Chain of 3',5'-cyclic-AMP phosphodiesterase 4B (Homo sapiens) (Q07343 whole entry, looked up): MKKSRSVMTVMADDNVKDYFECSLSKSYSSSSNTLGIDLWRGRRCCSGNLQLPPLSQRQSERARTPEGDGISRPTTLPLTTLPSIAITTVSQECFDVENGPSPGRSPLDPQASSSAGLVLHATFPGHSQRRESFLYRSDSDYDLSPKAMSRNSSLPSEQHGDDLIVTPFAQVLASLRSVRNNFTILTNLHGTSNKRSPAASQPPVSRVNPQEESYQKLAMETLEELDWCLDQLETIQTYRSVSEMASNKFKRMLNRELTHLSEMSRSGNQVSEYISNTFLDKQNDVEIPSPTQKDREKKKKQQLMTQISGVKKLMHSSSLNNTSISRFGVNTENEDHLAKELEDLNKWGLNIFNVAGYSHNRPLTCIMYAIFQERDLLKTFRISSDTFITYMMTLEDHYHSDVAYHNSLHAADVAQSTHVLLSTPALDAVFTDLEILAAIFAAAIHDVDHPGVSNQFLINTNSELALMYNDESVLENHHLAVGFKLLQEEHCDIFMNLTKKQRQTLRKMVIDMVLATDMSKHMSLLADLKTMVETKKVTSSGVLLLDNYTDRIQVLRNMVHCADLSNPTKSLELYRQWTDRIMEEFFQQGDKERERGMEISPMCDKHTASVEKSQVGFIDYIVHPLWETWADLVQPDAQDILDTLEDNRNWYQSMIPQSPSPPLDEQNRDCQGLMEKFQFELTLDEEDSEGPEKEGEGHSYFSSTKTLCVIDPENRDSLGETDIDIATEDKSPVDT
row,SMILES,Potency
1,Cc1nc2ccc(NC(=O)Nc3ccnc4cccnc34)cc2o1,inactive
2,N[C@@H](C(=O)O)c1ccc(P(=O)(O)O)cc1,inactive
3,CCCCN1CCC[C@@H]1CNC(=O)c1cc(C#N)c2ccccc2c1OC,inactive
4,O=C(c1c(O)c2ccc(Cl)cc2[nH]c1=O)C1CC1,inactive
5,COc1ccc2[nH]c(I)c(CCNC(C)=O)c2c1,inactive
6,N[C@@H](CCCP(=O)(O)O)C(=O)O,inactive
7,CC(C)NC[C@H](O)c1ccc2ccccc2c1,inactive
8,O=C1CC2(CCCC2)CC(=O)N1CCNC[C@H]1COc2ccccc2O1,inactive
9,COc1ccccc1N1CCN(CCCCN2C(=O)CCC2=O)CC1,inactive
10,NC(=O)C[C@H](NC(=O)Cc1ccc(O)cc1O)C(=O)O,inactive
11,N[C@H](CCC(=O)N[C@H](CSN=O)C(=O)NCC(=O)O)C(=O)O,inactive
12,N[C@@H](C(=O)O)c1ccc(C(=O)O)c(O)c1,inactive
13,Fc1cccc(/C=N\N=C/c2cccc(F)c2)c1,inactive
14,c1ncc(CC2CCNCC2)[nH]1,inactive
15,C[N+]1(C)CCc2cc3c(cc2[C@@H]1[C@@H]1C(=O)Oc2c1ccc1c2OCO1)OCO3,inactive
16,O=C(NC[C@H]1CCCCN1)c1cc(OCC(F)(F)F)ccc1OCC(F)(F)F,inactive
17,N[C@@H](CO)C(=O)O,inactive
18,CCCCCCCCCCCCCCCC(=O)NC(C)C,inactive
19,C1CCC(N=C(NC23CC4CC(CC(C4)C2)C3)N2CCOCC2)CC1,inactive
20,COC(=O)C1=C(C)NC(C)=C([N+](=O)[O-])[C@H]1c1ccccc1C(F)(F)F,inactive

row,SMILES,Potency
1,COc1ccccc1N1CCN(CCN2C(=O)c3ccccc3C(C)(C)C2=O)CC1,inactive
2,S=C(Nc1ccccc1)Nc1nccs1,inactive
3,C[C@H](C[C@H](N)C(=O)O)C(=O)O,inactive
4,CC(C)SC(=N)N,inactive
5,CN1CCc2cc3c(cc2[C@@H]1[C@@H]1C(=O)Oc2c1ccc1c2OCO1)OCO3,inactive
6,C[C@@H]1C[C@@H]2[C@H]3CCC4=CC(=O)C=C[C@]4(C)[C@]3(F)[C@@H](O)C[C@@]2(C)[C@@]1(O)C(=O)CO,inactive
7,O=c1nc2ccccc2c2n1C[C@H](CN1CCN(c3ccccc3)CC1)N2,inactive
8,COc1ccc2c(c1)c(CC(=O)N1CCOCC1)c(C)n2C(=O)c1ccc(Cl)cc1,inactive
9,NC1(C(=O)O)CCC1,inactive
10,CC(N)=NCCCC[C@H](N)C(=O)O,inactive
11,CC[C@]1(c2ncc[nH]2)Cc2ccccc2O1,inactive
12,COc1ccccc1NC(=O)Nc1nc(-c2cccnc2)nc2ccccc12,inactive
13,Cc1cc(Cn2cnc3c2C[C@@H](C(=O)O)N(C(=O)C(c2ccccc2)c2ccccc2)C3)ccc1N(C)C,inactive
14,C[C@@H](NCc1cc(Br)cc2[nH]c(=O)c(=O)[nH]c12)P(=O)(O)O,inactive
15,Nc1nc(NCCc2ccc(O)cc2)nc2nc(-c3ccco3)nn12,inactive
16,NC[C@](O)(CS(=O)(=O)O)c1ccc(Cl)cc1,inactive
17,CC(C)[C@@H]1[C@H]2CC[C@H](C2)[C@H]1N,inactive
18,OC[C@@H](O)COc1cccc2ccccc12,inactive
19,OC[C@@H]1O[C@@H](n2cnc3c(N[C@H]4CCC[C@@H]4O)ncnc32)[C@H](O)[C@H]1O,inactive
20,O=C1C(c2ccccn2)=[N+]([O-])c2ccccc21,inactive
